PubChem BioAssay (Tox21)
Inconclusive results are not listed. Where a call stands in place of a potency, no number is given. Unmarked numbers belong to inactive results. Active and inactive are the calls of the source. Calls follow the shape of the dose curve; as a rule, active = well fitted cell-killing curve with a large enough effect in the repeat runs; inconclusive = weak or mixed curves; inactive = flat fitted curve, though single readings scatter.

Assay: qHTS RealTime-Glo MT Cell Viability Assay in HepG2 cells - 16 hour (AID 1224885); also: nearly all actives have a fitted effect of over 50% in size
Settings: RealTime-Glo luminescence; series mostly up to 76.8 µM
Description: U.S. Tox21 Program National Center for Advancing Translational Sciences [NCATS] NIH Chemical Genomics Center [NCGC] U.S. Environmental Protection Agency [EPA] National Institutes of Environmental Health Sciences [NIEHS] National Toxicology Program [NTP] U.S. Food and Drug Administration [FDA] Tox21 Assay Overview: Measure of cell viability is critical in the cell-base assay. Analysis of cell viability is necessary for the characterization of cell responses to cytotoxic drugs and environmental stress. A RealTime-Glo MT Cell Viability Assay to monitor cell viability in real time of continues cell culture during 40 hours of compound treatment was used to screen Tox21 10K library compounds in HepG2 cells. The RealTime-Glo MT Cell Viability Assay is a nonlytic, homogeneous, bioluminescent method to measure cell viability in real time using a simple, plate-based method. The assay involves adding NanoLuc luciferase and a cell-permeant prosubstrate to cells in culture. Viable cells reduce the proprietary prosubstrate to generate a substrate for NanoLuc luciferase. This substrate diffuses from cells into the surrounding culture medium, where it is rapidly used by the NanoLuc Enzyme to produce a luminescent signal. The signal correlates with the number of viable cells, making the assay well suited for cytotoxicity studies.
Tox21 Assay Protocol Summary: The mixture of HepG2 cell suspension and reagents were dispensed at 600cells/6 ul/well in 1536-well tissue culture treated black solid bottom plates using a Multidrop dispenser. After the assay plates were incubated at a 37 C/5% CO2 incubator for 5 hours, 23 nL of compounds dissolved in DMSO, positive and negative controls was transferred to the assay plate by a pintool work station. The plates were incubated at 37 C for 40 hours. The luminescence intensity were measured at 0h, 8h, 16h, 24h, 32h and 40h time points using ViewLux plate reader during compound treatment.

Row | Compound | Potency | activity change, negative = cytotoxic
1 | CC1=CC[C@@]23C[C@@H]1C(C)(C)[C@@H]2CC[C@H]3C | inactive | –
2 | CCCC(=O)OC(=O)CCC | inactive | –
3 | CC(O)Cn1cnc2c1c(=O)n(C)c(=O)n2C (stereo not given) | inactive | –
4 | CC[C@@H](CO)NCCN[C@@H](CC)CO | inactive | –
5 | CC(C)c1ccc(C#N)cc1 | inactive | –
6 | CCOc1ncc(F)c(=O)[nH]1 | inactive | –
7 | Cc1ccc(N(CC2=NCCN2)c2cccc(O)c2)cc1 | inactive | –
8 | CCN(CC)CCNC(=O)c1cc(Cl)c(N)cc1OC | inactive | –
9 | O=P(O)(O)Oc1ccccc1 | inactive | –
10 | c1ccc2sc(SSc3nc4ccccc4s3)nc2c1 | – | 5.08% [at 15.8 µM]
11 | CCN(Cc1cccc(S(=O)(=O)O)c1)c1ccc(C(=C2C=CC(=[N+](CC)Cc3cccc(S(=O)(=O)O)c3)C=C2)c2ccccc2S(=O)(=O)[O-])cc1 | inactive | –
12 | O=C(O)/C=C/c1ccc(O)c(O)c1 | inactive | –
13 | CC(=O)OCC(=O)[C@@]1(OC(C)=O)[C@@H](C)C[C@H]2[C@@H]3C[C@H](F)C4=CC(=O)C=C[C@]4(C)[C@@]3(F)[C@@H](O)C[C@@]21C | inactive | –
14 | CCCCCc1ccco1 | inactive | –
15 | CCCCCCCCCCCCCOC(=O)CCSCCC(=O)OCCCCCCCCCCCCC | – | -6.5% [at 15.8 µM]
16 | CCCCCCCC(=O)Oc1c(Br)cc(C#N)cc1Br | inactive | –
17 | CC(C)c1ccc(C(=O)N=C(N)N)cc1S(C)(=O)=O | inactive | –
18 | COC1CCC=CO1 (stereo not given) | inactive | –
19 | CCCCCCCCCCCCCC(=O)OCC(O)CO (stereo not given) | inactive | –
20 | CCN(CC)CCOc1ccccc1C(=O)CCc1ccccc1 | inactive | –

Row | Compound | Potency | activity change, negative = cytotoxic
21 | Cc1cc([N+](=O)[O-])ccc1N | inactive | –
22 | Cc1c[nH]c2ccccc12 | inactive | –
23 | CC(C)C(O)C(C)(C)CO (stereo not given) | inactive | –
24 | CCN(CC)c1cccc(O)c1 | inactive | –
25 | CC[C@H]1OC(=O)[C@H](C)[C@@H](O[C@H]2C[C@@](C)(OC)[C@@H](O)[C@H](C)O2)[C@H](C)[C@@H](O[C@@H]2O[C@H](C)C[C@H](N(C)C)[C@H]2O)[C@](C)(O)C[C@@H](C)CN(C)[C@H](C)[C@@H](O)[C@]1(C)O | inactive | –
26 | C1CCCCC1 | inactive | –
27 | COc1ccc(C(=O)NCc2ccc(OCCN(C)C)cc2)cc1OC | inactive | –
28 | O=C(O)c1ccc(O)cc1O | inactive | –
29 | CCCCOCCOC(=O)c1cccnc1 | inactive | –
30 | O=CNNC=O | inactive | –
31 | CSCC[C@H](NC(=O)[C@H](Cc1c[nH]c2ccccc12)NC(=O)CCNC(=O)OC(C)(C)C)C(=O)N[C@@H](CC(=O)O)C(=O)N[C@@H](Cc1ccccc1)C(N)=O | inactive | –
32 | Cc1ccc(Cl)cc1N | inactive | –
33 | O=C(CCS)OCC(COC(=O)CCS)(COC(=O)CCS)COC(=O)CCS | inactive | –
34 | CCCCCC | inactive | –
35 | COC(CC(C)CCCC(C)(C)O)OC (stereo not given) | inactive | –
36 | Nc1ccn([C@H]2CS[C@@H](CO)O2)c(=O)n1 | inactive | –
37 | CC12CC3CC(C)(C1)CC(N)(C3)C2 | inactive | –
38 | O=C(Oc1ccccc1)c1ccc2ccccc2c1O | inactive | –
39 | C=Cc1ccc(OC(C)=O)cc1 | inactive | –
40 | CN=C(N)NC(=O)Nc1c(C)cccc1C | inactive | –
